Assay in all cases: NCI-60 one-dose screen, 48 h (100 = growth as untreated, 0 = no growth, -100 = all killed)
Holding throughout (conditions): 10 µM unless noted

Assay [1] concerns EKVX NSCLC.
In assay [2] the test system is SN12C renal.
Assay [3] has as its system UO-31 renal.
The subject of assay [4] is ACHN renal.
The subject of assay [5] is CAKI-1 renal.
Assay [6] concerns A498 renal.
Assay [7] relates to CCRF-CEM leukemia.
The subject of assay [8] is SR leukemia.
Assay [9] has as its system RPMI-8226 leukemia.
The test system of assay [10] is OVCAR-8 ovarian.
Assay [11] concerns OVCAR-5 ovarian.
Assay [12] concerns OVCAR-4 ovarian.
Assay [13] has as its system SK-OV-3 ovarian.
Assay [14] concerns IGROV1 ovarian.
The subject of assay [15] is OVCAR-3 ovarian.
For assay [16], the system named is HS 578T breast.
Assay [17] has as its system NCI/ADR-RES ovarian.
For assay [18], the system named is TK-10 renal.
In assay [19] the test system is MOLT-4 leukemia.

The panel holds about 83,000 compounds, 20% with a hit somewhere; the sample as a whole holds those more often.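 Method: cells in 96-well plates; compound added at one concentration; 48 h incubation; percent growth measured; values under 10 scored active.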 Values without a mark were called inactive. The source made the active and inactive calls.

For `C=C(Cl)C(=NC(C)(C)C)Nc1ccccc1C`, the growth in assay [1] was 90.4%; in assay [2], 83.5%; in assay [3], 80.7%; in assay [4], 91%; in [5] it was 104%; in [6] it was 105%. Besides, the growth is 98.1% in assay [7]; 1.56% (active) in [8]; 75.1% in assay [9]; 89.2% in [10]; 114% in [11]; 91.7% in assay [12]. For the same compound, the growth in assay [13] is 105%; in assay [14], 119%; in assay [15], 65.9%; in assay [16], 96.5%; in assay [17] it was 107%.

Regarding `O=C(/C=C/C=C/c1ccccc1)c1ccco1`, the growth in assay [1] is 112%; in assay [2], 99.8%; in assay [4], 107%; in assay [5], 97.3%; in assay [6], 106%; in assay [7], 30.2%. Moreover, the growth is 16.7% in assay [8]; 10.8% in [9]; 89.1% in [10]; 108% in assay [11]; 78.7% in assay [12]; 105% in assay [13]. The growth was 64.8% in assay [14], 85.6% in assay [15], 62.6% in [16] and 91.3% in assay [17].

As to `Cc1ccnc(NC(c2ccccc2)c2ccc3cccnc3c2O)c1` (stereo unspecified), the growth was 33.5% in [1]; 38.8% in assay [2]; 14.8% in assay [3]; 58.3% in assay [18]; 28.5% in assay [4]; 14.7% in assay [5]. The growth in assay [6] is 77.3%; in assay [7] it was 16.4%; in assay [8] it was 10%; in [9] it was 51.5%; in assay [10], 28.1%; in assay [12], 20.6%. Further, the growth was 57.5% in [13], 36.5% in assay [14], 19.5% in assay [15] and 22.4% in [17].

Take `NC(=O)/C=C/C(=O)c1c(Cl)cccc1Cl`: the growth in assay [1] is -36.4% (active); in assay [2], -90.2% (active); in assay [3] it was -86.4% (active); in assay [4], -76.3% (active); in assay [5], -86.9% (active); in assay [6], -58.4% (active). Moreover, the growth in assay [7] was -33.9% (active); in [8] it was -42% (active); in [9], -34.7% (active); in [10] it was -67.4% (active); in assay [11], -99.6% (active); in assay [12], -67.4% (active). Moreover, the growth in assay [13] is 59%; in [14], -57.5% (active); in assay [15], -81.3% (active); in [17], -59.4% (active).

As to `CCOC(=O)/C(=C\c1ccc(-c2ccccc2)cc1)C(C)=O`, the growth in [1] is 99.2%; in assay [2], 89.9%; in assay [18] it was 86.1%; in assay [4], 104%; in [5], 98.7%; in assay [6], 92.2%. Also, the growth was 107% in [7]; 107% in assay [19]; 95.9% in [8]; 105% in assay [9]; 113% in assay [10]; 96.7% in assay [11]. Besides, the growth in [12] is 105%; in assay [13], 116%; in [14] it was 101%; in assay [15], 98.2%; in assay [16] it was 103%; in [17] it was 103%.

As to `CN(C)c1ccc(/C=N/N=C(\C#N)[S][Sn]([Cl])([c]2ccccc2)[c]2ccccc2)cc1`, the growth in assay [1] was 44%; in assay [2] it was 28.8%; in assay [4], -51% (active); in assay [5], 46.4%; in assay [6], 32%; in [7], -20.2% (active). Also, the growth in assay [19] is 6.2% (active); in assay [8] it was 5.61% (active); in [10], 60.6%; in assay [11], 13.1%; in assay [12], 28.1%; in assay [13], 99.7%. Further, the growth was 43% in assay [14], -80.1% (active) in assay [15], 61.7% in [16] and 66.9% in assay [17].

Turning to `O=C1C2=C(Nc3cc([N+](=O)[O-])ccc3N2)OC1c1c2ccccc2cc2ccccc12` (stereo unspecified), the growth was 43.6% in [1]; 30.6% in assay [2]; 51.4% in assay [4]; 53.1% in assay [5]; 104% in assay [6]; 9.72% (active) in [7]. Also, the growth is 8.22% (active) in assay [19]; 23.5% in [8]; 15% in assay [9]; 47.5% in assay [10]; 50% in [12]; 104% in assay [13]. Besides, the growth in assay [14] was 52.3%; in assay [15], 69.4%; in assay [16], 73.6%; in [17], 38.3%.

Regarding `Cn1c2ccccc2c2nnc(N/N=C/c3ccccn3)nc21`, the growth in [1] was -11.9% (active); in assay [2], 12.3%; in assay [3], 4.82% (active); in [18] it was -18.9% (active); in assay [4], -4.67% (active); in [5], -21.1% (active). Besides, the growth was 34.5% in [6]; -37.2% (active) in assay [7]; -21.7% (active) in [19]; 8.61% (active) in [8]; -14.2% (active) in assay [9]; 24.4% in [12]. Moreover, the growth was -11.1% (active) in [13], 4.97% (active) in assay [14], 23.5% in assay [15] and 6.51% (active) in assay [17].

Turning to `CN(Cc1cnc2nc(N)nc(N)c2n1)c1ccc(C(=O)NC(CCC(=O)O)C(=O)O)cc1` (stereo unspecified), the growth in assay [1] was 70.9%; in assay [2], 26.9%; in assay [3] it was 9.25% (active); in assay [18], 58.8%; in [4] it was 26.8%; in assay [5] it was 22.2%. The growth is 35.4% in assay [6]; 28.8% in [7]; 24.4% in assay [19]; 37.3% in assay [9]; 24% in [10]; 44.9% in assay [11]. The growth was 61.3% in assay [12]; 59.3% in assay [13]; 31.2% in assay [14]; 37.8% in assay [15]; 76.6% in [16]; 26.7% in [17].

In the case of `Cc1ccc2c(ccc3c[n+]4c5ccccc5ccc4n32)c1`, the growth in [1] is 22.4%; in [2], 5.27% (active); in [4] it was 46.9%; in assay [5], 67.8%; in assay [6], 16%; in assay [7], 19.2%. Besides, the growth was -12.5% (active) in assay [8]; 31.7% in [9]; 3.22% (active) in assay [10]; 47.6% in assay [11]; -35.4% (active) in assay [12]; 0.442% (active) in assay [13]. Also, the growth is 27% in [14], -43.2% (active) in [15], 14.4% in assay [16] and 70.3% in assay [17].

`OC(CNc1ccnc2cc(Cl)ccc12)CNc1ccnc2cc(Cl)ccc12`: the growth in assay [1] is 78.6%; in assay [2] it was 37.9%; in [3] it was 88.1%; in assay [18], 87.5%; in [4], 99%; in [5] it was 101%. Besides, the growth in [6] is 76.9%; in assay [7], -15.8% (active); in assay [8] it was 2.51% (active); in assay [9], 92.6%; in assay [10] it was 52.5%; in [12], 48%. In addition, the growth in assay [13] was 113%; in assay [14] it was 87.6%; in assay [15], 43.6%; in [16] it was 89%; in assay [17], 106%.

In the case of `COc1cc(/C=C(/C)C[N+](=O)[O-])ccc1O`, the growth in assay [2] was 86.3%; in assay [3], 73.3%; in assay [18], 87.4%; in assay [4] it was 95.9%; in assay [5], 84.3%; in assay [7] it was 56.9%. The growth in assay [19] is 80.6%; in assay [8], 34%; in assay [10] it was 94.7%; in assay [11] it was 110%; in [12], 104%; in assay [13] it was 103%. Besides, the growth in [14] was 44.1%; in [15], 85.4%; in assay [16], 98.7%; in assay [17], 102%.

For the compound `O=C1c2ccccc2C(=O)c2sc(Nc3ccc(Cl)cc3)nc21`, the growth was -80.3% (active) in assay [2]; 21.7% in assay [3]; -23.4% (active) in assay [4]; 75% in assay [5]; 87.3% in assay [6]; 13.1% in assay [7]. Moreover, the growth in [19] is 6.68% (active); in [8], 4.26% (active); in assay [9], 7.64% (active); in assay [11] it was -62.5% (active); in assay [12] it was 1.65% (active); in assay [13], 100%. The growth in [14] is 34.8%; in assay [15], -39.6% (active); in assay [16], 70.6%; in [17], 16.8%.

Consider `N#CSCc1ccc(Cl)c(CSC#N)c1`, for which the growth was 75.1% in [1]; 33.1% in assay [2]; 32.5% in assay [4]; 22.5% in [5]; 18% in assay [6]; 12% in assay [7]. Also, the growth in assay [19] was 17.5%; in [8], 8.52% (active); in assay [9] it was 23.9%; in [10], 61.9%; in assay [11], 68.7%; in assay [12], 48.7%. Also, the growth in assay [13] was 90.1%; in [14] it was 59.4%; in assay [15] it was 46.3%; in assay [16] it was 49%; in assay [17], 45.5%.

Values taken from PubChem BioAssay (NCI).
